Assay results reported in PubChem BioAssay (NCI).
This is part of a sample that, as a whole, favours compounds with a hit. Of some 83,000 tested, about 20% had one in any assay.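 Note: values are percent growth. 100 is the growth of untreated cells, values between 100 and 0 indicate rising inhibition; between -100 and 0 indicates cell death.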 A number with no mark means an inactive call. Active and inactive are the calls of the source.

Test system: OVCAR-5 ovarian
Test: NCI-60 one-dose screen, 48 h (100 = growth as untreated, 0 = no growth, -100 = all killed)
Details: 10 µM unless noted
Method: Growth inhibition of the OVCAR-5 human tumor cell line is measured as a screen for anti-cancer activity. Cells are grown in 96 well plates and exposed to the test compound for 48 hours. Compounds are tested at a single concentration, which is 10^-5 M for most compounds. The reported endpoint is percent growth (GI% or GIPRCNT), where numbers from 0 - 100% represent growth inhibition, and numbers from -100% - 0 represent cell death. For example, a value of 40 represents 60% growth inhibition. A value of 0 means no net growth occurred over the course of the experiment. A value of -40 indicates 40% of cells at the beginning of the experiment died by the end of the experiment. A value of -100 means all cells are dead at the end of the experiment.
NCI-60 Human Tumor Cell Lines Screen was performed using the standard one-dose NCI protocol, which is described in more detail at https://dtp.cancer.gov/discovery_development/nci-60/default.htm.
Compounds with GIPRCNT values below 10 were considered active. Activity score was based on GIPRCNT using the following formula: […]
Score is 0 for GIPRCNT values of 100 or above, 50 for GIPRCNT values of 0, and 100 for GIPRCNT values of -100.

SMILES | growth
O=C(NCCNc1cc(-c2cn(-c3ccccc3)nc2-c2cccc(O)c2)ccn1)Nc1ccccc1 | 92.4%
Clc1ccc(-c2c3ccc(=[N+]4CCCCC4)cc-3oc3cc(N4CCCCC4)ccc23)cc1 | -90.3% (active)
CCCCN(CCCC)CC(C)(C)C(O)c1ccc(OC)c2ccccc12 (stereo not given) | 57.6%
CCN1CCN(c2cc(C)nc(NCc3cc(Nc4ccnc5cc(Cl)ccc45)ccc3F)n2)CC1 | 56%
CCCCCCCCn1ccc2cc(NC(=O)Cn3cc(CN4CCCC4)nn3)ccc21 | 88.4%
Cc1ccccc1NC(=O)N/C(N)=N/c1nc(-c2cccc([N+](=O)[O-])c2)cs1 | 76.3%
Cc1nn(-c2ccccc2)c(Cl)c1/C=C(/NC(=O)c1ccccc1)c1nc2ccccc2[nH]1 | 101%
COc1cccc(-c2nn(-c3ccccc3)cc2-c2ccnc(NCCCNC(=O)c3ccc(F)cc3)c2)c1 | 85.4%
CC/C=C\CCC/C=C1/C(=O)C=C[C@@H]1C/C=C\CCCC(=O)O | 72.6%
O=C1c2cccc(NCCN=Cc3cc([N+](=O)[O-])ccc3O)c2C(=O)c2c(NCCN=Cc3cc([N+](=O)[O-])ccc3O)cccc21 | 86.3%
Cc1cc(Cl)nc(NCc2cc(Nc3ccnc4cc(Cl)ccc34)ccc2F)n1 | 107%
CCN(CC)c1nc(SCC(=O)Nc2nc3ccc(C)cc3s2)nc(-c2ccccc2)c1C#N | 77.4%
CN(c1ccccc1)c1ccc2c(c1)OCCC21CC1Nc1cnccc1C(=O)O (stereo not given) | 96.2%
O=C(Nc1ccccc1-c1nc2ccccc2c(=O)[nH]1)c1cc2ccccc2[nH]1 | 95.3%
O=c1c2cc(F)ccc2sc2c(NCCN3CCCCC3)nc3ccccc3c12 | 69.3%
Cn1cc2c(c1)-c1nc(Nc3ccccc3)ncc1CC2 | 60%
O=S(=O)(O)c1ccc(N/N=C/c2ccccc2Cl)cc1 | 104%
Cc1cc(/C=C\c2ccc3ccccc3[n+]2C)c(O)c2ncccc12 | 23.9%
CN1C(=O)N(C)C2C1NN=c1s/c(=C\c3ccccc3)c(=O)n12 (stereo not given) | 66.6%
Cc1c(C(=O)N[C@@H](Cc2ccccc2)C(=O)C(=O)NCCc2ccccc2)[nH]c2ccccc2c1=O | 102%

SMILES | growth
COc1ccc(C(=O)COc2ccc(/C=C3\Oc4ccccc4C3=O)cc2)cc1 | 96.8%
CC(=O)N1C(=S)NC(=O)C1Cn1c(-c2ccccc2)nc2ccccc21 (stereo not given) | 103%
O=C1Nc2ccccc2/C1=C/c1cn(C(=O)c2c(Cl)cccc2Cl)c2ccccc12 | 85%
COc1cc(/C=C2\C(=O)ON=C2C)cc(OC)c1OC | 99.3%
COc1cccc(-c2nn(-c3ccccc3)cc2-c2ccnc(NCCNC(=O)Nc3ccc(Cl)c(Cl)c3)c2)c1 | 41.7%
CN(C)CCC=C1c2ccccc2C(C)(C)c2ccccc21 | 59.4%
CCOP(=O)(OCC)C1CP(=O)(c2ccccc2)CC(C)=C1Cl (stereo not given) | 97.8%
CC/C=C\C[C@H](O)C/C=C1/C(=O)C=C[C@@H]1C/C=C\CCCCO | 39.2%
CC/C=C\C[C@H](O)C/C=C1/C(=O)C=C[C@@H]1C/C=C\CCCC(=O)OC | 27.1%
COC1=CC(=O)C[C@@H](C)[C@]12Oc1c(Cl)c(OC)cc(OC)c1C2=O | 90.7%
COc1cc(OC)cc(C2CC(=O)Nc3c2c(C)nn3-c2nc3ccccc3[nH]2)c1 (stereo not given) | 50.2%
O=C(/C=C/c1ccc(Cl)nc1)c1ccc(Cl)cc1Cl | 91.4%
COc1ccc(CNC(=O)C(O)C(Cc2ccccc2)NC(=O)c2[nH]c3ccccc3c(=O)c2C)cc1OC (stereo not given) | 98.1%
CCN(CC)Cc1cccc(C(=O)OC)c1 | 94.1%
Fc1cnc(NC2CC2)nc1-c1cnc2ccc(N3CCOCC3)cn12 | -4.33% (active)
N/C(=N\c1nc2ccccc2s1)NC(=O)Nc1cccc(Cl)c1 | 67.5%
CC(=O)c1ccc(NCC(=O)Nc2ccccn2)cc1 | 109%
CN(C)CC1C(=O)O[C@H]2[C@H]1CC/C(COC(=O)c1cc3ccccc3[nH]1)=C\CC[C@@]1(C)O[C@@H]21 (stereo not given in full) | -5.25% (active)
O=C(NCCc1ccc(O)c(O)c1)C12CC3CC(CC(C3)C1)C2 | 66.3%
COc1cc(C2CC(c3ccc(Nc4ccnc5cc(Cl)ccc45)cc3)=NN2C=O)cc(OC)c1OC (stereo not given) | 109%
